# Rows were chosen to be rich in hits. Some 4.2% of all compounds tested hit in one or more screens of this group.
# VDR inh: vitamin D3 receptor (human) inhibition; Potency, µM, for the others: max response, negative = inhibition, hits mostly inhibitors; 400,000 tested, 0.93% active; AID 504847; P11473; VDR-SRC2-3 peptide fluorescence polarization, 2 h
#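 Fluorescence polarization assay measuring small-molecule disruption of VDR binding to the coregulator peptide SRC2-3. Compounds were pin-transferred (23 nl) into the reagent mix and incubated 2 h at room temperature before reading.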
# Sfp PPTase inh: inhibitors of Bacillus subtilis Sfp phosphopantetheinyl transferase | Q9F4F7 | Potency, µM, for the others: largest response in the series, negative = inhibition, hits mostly inhibitors | Biochemical Sfp PPTase activity, qHTS | 310,000 tested, 3.5% active;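 note: the enzyme is Sfp with the accession as filed and its product quenches rhodamine fluorescence; 0% = enzyme reaction without inhibitor and -100% = no enzyme wells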
#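 Reaction rates are the 30-min fluorescence difference (ex 525, em 598 nm) in wells containing 15 nM Sfp, 5 uM rhodamine-CoA and 12.5 uM BHQ-2-YbbR at pH 7.6 with 10 mM MgCl2.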
# ALOX12 inh: blocks human arachidonate 12S-lipoxygenase | P18054 | purified 12hLO, xylenol orange hydroperoxide absorbance | Potency, µM (doses to about 108 µM), for inactives: top-dose activity change, negative = inhibition, hits mostly inhibitors | 580,000 tested, 1.1% active
# Target sequence (P18054 whole entry, looked up): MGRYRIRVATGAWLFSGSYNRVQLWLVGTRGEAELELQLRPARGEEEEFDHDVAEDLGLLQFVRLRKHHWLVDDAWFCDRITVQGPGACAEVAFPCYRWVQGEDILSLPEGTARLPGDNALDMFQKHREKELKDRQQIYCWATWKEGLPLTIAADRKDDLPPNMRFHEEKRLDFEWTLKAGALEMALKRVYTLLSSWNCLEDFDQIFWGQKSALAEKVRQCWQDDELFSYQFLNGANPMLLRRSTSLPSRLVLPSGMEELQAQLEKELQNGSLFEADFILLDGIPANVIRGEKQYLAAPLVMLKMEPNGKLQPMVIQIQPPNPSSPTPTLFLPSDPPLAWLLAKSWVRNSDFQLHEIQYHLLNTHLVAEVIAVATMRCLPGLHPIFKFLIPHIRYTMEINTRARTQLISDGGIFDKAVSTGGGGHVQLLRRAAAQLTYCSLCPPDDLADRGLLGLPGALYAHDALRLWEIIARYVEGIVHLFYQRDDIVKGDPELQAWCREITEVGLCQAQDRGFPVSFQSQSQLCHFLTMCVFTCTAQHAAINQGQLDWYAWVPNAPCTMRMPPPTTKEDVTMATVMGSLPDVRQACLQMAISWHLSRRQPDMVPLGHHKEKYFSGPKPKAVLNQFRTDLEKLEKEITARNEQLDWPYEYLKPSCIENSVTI
#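 Hydroperoxide product was detected by ferrous iron/xylenol orange as the 573 to 405 nm absorbance ratio. Arachidonic acid at 40 uM (final) was turned over for 30 min at room temperature by 150 nM human 12hLO, pH 7.0 Hepes buffer, after 15 min compound preincubation.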
# PLK1 PBD block: blocks phosphopeptide binding to human PLK1 polo-box domain; 360,000 tested, 2.8% active; P53350; Potency, µM, for inactives: max response, negative = inhibition, most hits filed as inhibitors; AID 720504; Plk1 PBD binding of FITC phosphopeptide, fluorescence polarization; note: series mostly up to about 57 µM; nearly all actives have a fitted effect of over 65% in size
# Numbers without * were called inactive; ? = inconclusive; / = no result given; ! = a repeat was not active; [ ] = another dose, or the depositor's remark. Calls come from the whole dose curve; as a rule, active = well fitted curve in the direction sought with a large enough effect; inconclusive = small, poorly fitted or top-dose-only effect, or another doubt; inactive = no such curve, though single readings can be large; an effect the other way counts as inactive or inconclusive. Unless noted, % is set by controls: 0 for no effect and ±100 for the full control effect; potency is the fitted concentration of half-maximal effect.
SMILES,VDR inh,Sfp PPTase inh,ALOX12 inh,PLK1 PBD block
Cc1sc2nc(-c3ccccn3)[nH]c(=O)c2c1-c1ccccc1,?,18µM*,?,19µM*
COCCn1cnnc1SCC(=O)Nc1ccc(Br)cc1F,1%,15%,-4%,-11%
Cc1noc(C)c1-c1cc(NC2CCNCC2)ncn1,-6%,?,22µM*,/
COc1ccc(-c2cc3ncc(C(=O)c4cc(Br)ccc4O)cn3n2)cc1,/,/,0%,/
CCOC(=O)c1sc(=S)n(CC)c1NC(=O)c1ccccc1C,-17%,6%,43%,0%
O=C1CCCc2c1cc(C(=O)NCc1ccco1)c(=O)n2-c1ccc(Cl)cc1,-14%,56µM*,-32%,-3%
Cc1cc2c(cc1C)-c1ccccc1C2=O,/,/,32%,/
O=C1CSc2ccc(C(=O)N3CCCCC3)cc2N1,/,/,?,15µM*
C1CN(c2nc(N3CCOCC3)nc(N3CCOCC3)n2)CCO1,-22%,16%,/,-20%
CNC(=S)NNc1nncc2ccccc12,2%,22µM*,35%,-1%
Cc1cccc(C)c1NC(=O)C(c1ccccc1)N1CCC1=O (centres undefined),?,14%,62%,17µM*
COc1ccc(-c2cc(NC=O)c3ncc(-c4cc(OC)c(OC)c(OC)c4)n3c2)cc1,/,/,-18%,-9%
COCCCn1c(=S)[nH]c2sc3c(c2c1=O)CCCS3,3%,35µM*,45µM*,-16%
CCn1c(SCC(=O)c2ccc(C)cc2)nnc1-c1ccoc1C,-7%,79µM*,-15%,-7%
O/N=C/c1cc(Br)ccc1OCc1ccc(F)cc1,?,/,0%,-25%
c1ccc(-c2nnc(-c3ccccn3)c(-c3ccccn3)n2)nc1,-8%,?,0%,?
OCC1OC(n2cnc3c(=S)nc[nH]c32)CC1O (centres undefined),-14%,/,?,3%
Cc1sc(N)c(C(=O)c2cccc(C(F)(F)F)c2)c1C,25µM*,79µM*,?,/
OC(COCC1COc2ccccc2O1)CN1CCCCC1 (centres undefined),-9%,11%,-16%,30µM*
Fc1ccccc1/C=N/n1cc(-c2ccccc2)[nH]c1=S,-9%,89µM*,?,-21%
CC(C)(C)CC(=O)Nc1nnc(SCC(=O)NC2CCCCC2)s1,16%,27%,-4%,-1%
CC12CN3CC(C)(CN(C1)C3c1c[nH]c3ccccc13)C2=O (centres undefined),-6%,21%,0%,-7%
O=C(O)CCC(=O)N1Cc2[nH]cnc2C[C@H]1c1nc(-c2ccc(Cl)cc2)no1,/,/,9%[176 µM],/
Cc1ccc2nc3c(cc2c1)CN(Cc1ccco1)C(=NCC1CCCO1)S3 (centres undefined),?,?,0%,27µM*
COCCCNc1c2c3c(cccc3[nH]c1=O)C(=O)c1ccccc1-2,-9%,79µM*,?,0.38µM*
SMILES,VDR inh,Sfp PPTase inh,ALOX12 inh,PLK1 PBD block
CS(=O)c1ccccc1-c1nc(-c2cccc(Cl)c2)no1 (centres undefined),-9%,-3%,-5%,27µM*
O=C(O)c1cccnc1SC1CC(=O)N(Cc2ccccc2)C1=O (centres undefined),-10%,18%,?,3.8µM*
COc1ccccc1NS(=O)(=O)c1cc(NC(=O)c2ccncc2)ccc1N1CCCC1,?,14µM*,0%,17µM*
Cc1ccc(/C=C/C(=O)NCCCN2CCN(CCCNC(=O)/C=C/c3ccc(C)o3)CC2)o1,3%,0%,19%,-7%
CC1C(=O)N2CCCc3cc(S(=O)(=O)N(C)Cc4ccccc4)cc1c32 (centres undefined),-3%,12%,-11%,-1%
COC(=O)C1=C(C)N(c2cccc(C)c2)C(=S)NC1c1ccc(C)s1 (centres undefined),/,/,35µM*,/
CC(=O)NC1C(OCc2ccccc2)OC2COC(c3ccccc3)OC2C1OCC(=O)O (centres undefined),5%,-9%,-6%,21µM*
COc1ccc(C(CC(=O)O)NS(=O)(=O)c2ccc3c(c2)N(C(C)=O)CC(C)O3)cc1 (centres undefined),-13%,6%,2%,27µM*
CC(C)(C)c1ccc(-c2cc(C[C@H]3CNCC[C@H]3CC(=O)NCc3cccs3)no2)cc1,/,/,40µM*,/
C=CCc1cccc(/C=N/NC(=O)CNc2ccccc2OC)c1O,24%,21%,?,-5%
Cc1cc(/C=C2\SC(=S)NC2=O)c(C)n1-c1cccc(O)c1,-20%,?,40µM*,?
